The supplement of paper PMC6555819

Assays:
Experiment in all cases: PBM binding z-score (relative to random genomic background probes); higher = stronger binding; sequences stand for … in GC…GCGATTGACAGCGTAGAATGAAGG
[1] = test system: FXR:RXRa (NR concentration 270 nM, RXRa partner concentration 90 nM)
Outline: (§1)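 Each nuclear receptor dimer, without ligand, was incubated for 1 h on custom Agilent 4×180K protein-binding microarrays. Binding was detected with antibodies against each partner (one per run), and scanned fluorescence was regression-normalized. The binding z-scores are referenced to random human genomic background probes.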

[2] = test system: LXRa:RXRa (NR concentration 270 nM, RXRa partner concentration 90 nM)
Outline: as §1

[3] = test system: LXRa homodimer (NR concentration 270 nM)
Outline: as §1

[4] = test system: LXRb:RXRa (NR concentration 270 nM, RXRa partner concentration 90 nM)
Outline: as §1

[5] = test system: LXRb homodimer (NR concentration 270 nM)
Outline: as §1

[6] = test system: PPARa:RXRa (NR concentration 270 nM, RXRa partner concentration 90 nM)
Outline: as §1

[7] = test system: PPARg:RXRa (NR concentration 180 nM, RXRa partner concentration 90 nM)
Outline: as §1

[8] = test system: PPARg:RXRa 270nM:90nM, anti-RXR (NR concentration 270 nM, RXRa partner concentration 90 nM)
Outline: as §1

[9] = test system: PPARg:RXRa 30nM:10nM, anti-RXR (NR concentration 30 nM, RXRa partner concentration 10 nM)
Outline: as §1

[10] = test system: PPARg:RXRa 90nM:30nM, anti-RXR (NR concentration 90 nM, RXRa partner concentration 30 nM)
Outline: as §1

| Sequence | PBM binding z-score [1] | PBM binding z-score [2] | PBM binding z-score [3] | PBM binding z-score [4] | PBM binding z-score [5] | PBM binding z-score [6] | PBM binding z-score [7] | PBM binding z-score [8] | PBM binding z-score [9] | PBM binding z-score [10] |
| --- | --- | --- | --- | --- | --- | --- | --- | --- | --- | --- |
| TCTTGTAGATCAAAGGGTAAGAAAGCCGAAGCCT | 0.566 | 0.4 | -0.283 | 0.288 | -0.418 | 2.51 | 4.4 | 5.99 | 5.35 | 6.1 |
| TGAATGAGGTTATAAGATCAGTGAACGTTGCAAA | 1.18 | 1.34 | -0.254 | 1.17 | -0.0173 | 2.66 | 1.29 | 1.72 | 0.94 | 1.35 |
| AGTCAAAGTTCACTAGTTAACGTAAGATTCAGCT | 5.06 | 5.13 | 2.97 | 2.92 | 1.03 | 4.06 | 5.33 | 5.73 | 2.56 | 4.89 |
| GCTCGGAGGACAAGGTCAGAGCTTTGTCCGTAGA | 1.71 | 2.02 | -0.543 | 1.29 | -0.667 | 2.5 | 0.957 | 1.67 | -0.521 | 0.794 |
| AGTCAATGTTCACTAGGTAACGTAAGATTCAGCT | -0.318 | -0.205 | -0.143 | -0.121 | -0.147 | 0.363 | 0.656 | 0.368 | 0.15 | 0.302 |
| CTACGAAGGTGAACAAGGTCGTTGATTACTATTC | 1.63 | 1.54 | 0.18 | 1.91 | -0.34 | 2.66 | 0.958 | 1.03 | -0.0387 | 0.552 |
| CCTCGGAGGACAGACGGTCAGAGCTGTCCGCTTT | -0.245 | -0.454 | -0.415 | -1.1 | -0.8 | -0.791 | -0.705 | -1.01 | -1.36 | -0.797 |
| TGAATGAGATTATAAGATCAGGGAACGTTGCAAA | -0.81 | -0.599 | -0.661 | -0.508 | -0.369 | -0.202 | 0.324 | 0.0746 | 0.527 | 0.406 |
| ACTAGCAAGCCAAGGGTCACTCAAGATTAGTCCG | 2.21 | 2.75 | 0.27 | 2.66 | -0.201 | 3.53 | 3.39 | 4.44 | 2.1 | 4.11 |
| CCTGCTAGGTCAATCGTCAGCTAAAGCAGCTCGC | 3.35 | 2.19 | -0.244 | 1.57 | 0.108 | 2.85 | 1.39 | 2.18 | -0.19 | 1.39 |
| ATCGAAAGGTCGTGAGGTGCGTATACAGAAAGGC | 5.17 | 3.73 | -0.157 | 2.99 | -0.0634 | 5.18 | 3.39 | 3.76 | 1.13 | 2.4 |
| CTCGAAAGGTCGGTTGGGGTGAGTATACGGATAA | 3.34 | 2.38 | 0.622 | 2.86 | 1.41 | 3.38 | 0.807 | 1.47 | 0.13 | 0.958 |
| CCAGACAGGTGAGAAGGTCACTCAGCCTCGATTA | 2.4 | 2.53 | 0.729 | 2.7 | -0.075 | 3.65 | 2.01 | 3.07 | 0.629 | 1.98 |
| TTATCAAGGTGAAGGTCGTTGATCCCTCTGTAGA | 2.51 | 1.93 | 0.076 | 1.75 | -0.0841 | 3.01 | 2.92 | 3.88 | 2.1 | 3.49 |
| GTACCAAGGTGAATAGGTTGTTGATGAGTAGGCG | 0.414 | 0.445 | 0.0313 | 0.384 | -0.172 | 1.27 | 0.802 | 0.714 | -0.0689 | 0.204 |
| TGAATGGGGTTAAAGATCAGGGAACGTGGCGTCG | 5.11 | 3.48 | 0.361 | 4.01 | 3.3 | 5.61 | 6.88 | 7.24 | 5.21 | 7.51 |
| CCTACTGGGCCATCACGTCATTGATATCAACGTT | -0.11 | -0.114 | -0.158 | 0.0401 | -0.225 | 0.509 | 0.963 | 1.09 | 0.356 | 0.648 |
| AGCCAAAGTTCACTAGGTAACGTAAGATTCAGCT | 4.84 | 4.92 | 2.67 | 2.81 | 0.629 | 4.51 | 5.95 | 5.78 | 3.24 | 5.12 |
| GCAGACAGATGAAACGCAGGTAACTCAGGGTGGC | -0.734 | -0.704 | -0.594 | -0.986 | -1.14 | -0.624 | 0.616 | -0.641 | -0.438 | -0.564 |
| CTCGAAAGTTCGTGCTCAGGTGAGTATACCAAAC | 0.841 | 1 | 0.162 | 1.03 | -0.134 | 1.39 | -0.262 | 0.502 | 0.0705 | 0.433 |
| CCTAGCAGGCCAATGTGGGTCACTCAAGGCTTGA | 0.735 | 1.67 | -0.413 | 0.94 | -1.16 | 3.33 | 1.94 | 2.65 | 0.359 | 1.74 |
| CAAACTAGGTGAAGAGGTCAAAGTCCGCTTCCCG | 4.89 | 4.87 | 4.29 | 4.34 | 0.798 | 5.95 | 8.28 | 7.03 | 5.27 | 7.36 |
| CCGAGTAGGTTATGGGGCATTAAGGCAACGGTGA | 0.273 | 0.355 | 0.112 | 0.489 | 0.086 | 1.94 | 3.57 | 4.37 | 2.35 | 3.99 |
| CCTTACGGGTCACTCCAGTTTATAGCATCGGAGT | 5.02 | 6.61 | 0.838 | 3.77 | -0.0101 | 4.4 | 3.25 | 3.3 | 1.11 | 2.27 |
| CCCACTGGGCCACGAAAGGTCATTGATTCAGTGA | 3.78 | 5.11 | 5.17 | 4.22 | 0.369 | 4.8 | 4.92 | 4.99 | 1.85 | 3.53 |
